# Reference: article PMC5540273 (PLoS ONE, 2017)
# Where two headings read alike, the source gives them in different places.
# Legend:
# [1] = tested on: JAK1(JH2domain-pseudokinase); settings: concentration: 1 μM, replicates: in singlicate; n = 1
# [2] = tested on: JAK2(JH1domain-catalytic); settings: concentration: 1 μM, replicates: in singlicate; n = 1
# [3] = tested on: JAK3(JH1domain-catalytic); settings: concentration: 1 μM, replicates: in singlicate; n = 1
# JNK1 = tested on: T1, JNK1; settings: concentration: 1 μM, replicates: in singlicate; n = 1
# T1 construct: gene MAPK8
# JNK2 = tested on: T2, JNK2; settings: concentration: 1 μM, replicates: in singlicate; n = 1
# T2 construct: gene MAPK9
# JNK3 = tested on: T3, JNK3; settings: concentration: 1 μM, replicates: in singlicate; n = 1
# T3 construct: gene MAPK10
# KIT-autoinhibited = settings: concentration: 1 μM, replicates: in singlicate; n = 1
# KIT = settings: concentration: 1 μM, replicates: in singlicate; n = 1
# LATS1 = settings: n = 1
# LATS2 = settings: concentration: 1 μM, replicates: in singlicate; n = 1
# LCK = settings: concentration: 1 μM, replicates: in singlicate; n = 1
# LIMK1 = settings: concentration: 1 μM, replicates: in singlicate; n = 1
# LIMK2 = settings: concentration: 1 μM, replicates: in singlicate; n = 1
# LKB1 = tested on: T4, LKB1; settings: concentration: 1 μM, replicates: in singlicate; n = 1
# T4 construct: gene STK11
# LOK = tested on: T5, LOK; settings: concentration: 1 μM, replicates: in singlicate; n = 1
# T5 construct: gene STK10
# LRRK2 = settings: concentration: 1 μM, replicates: in singlicate; n = 1
# LTK = settings: concentration: 1 μM, replicates: in singlicate; n = 1
# LYN = settings: concentration: 1 μM, replicates: in singlicate; n = 1
# LZK = tested on: T6, LZK; settings: concentration: 1 μM, replicates: in singlicate; n = 1
# T6 construct: gene MAP3K13
# MAK = settings: concentration: 1 μM, replicates: in singlicate; n = 1
# [4] = concentration: 1 μM, replicates: in singlicate
# 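Note: KINOMEscan kinase panel screen.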
structure (smiles),measurement,setting,value
CCn1c(-c2nonc2N)nc2c(C#CC(C)(C)O)ncc(OCCCCN)c21.O=C(O)C(F)(F)F.O=C(O)C(F)(F)F [GSK507274],%Inh,[1],0%
same,%Inh,[2],60%
same,%Inh,[3],0%
same,%Inh,JNK1,25%
same,%Inh,JNK2,10%
same,%Inh,JNK3,11%
same,%Inh,KIT-autoinhibited,0%
same,%Inh,KIT,17%
same,%Inh,LATS1; 1 µM,0%
same,%Inh,LATS2,89%
same,%Inh,LCK,0%
same,%Inh,LIMK1,0%
same,%Inh,LIMK2,0%
same,%Inh,LKB1,0%
same,%Inh,LOK,0%
same,%Inh,LRRK2,45%
same,%Inh,LTK,0%
same,%Inh,LYN,0%
same,%Inh,LZK,0%
same,%Inh,MAK,88%
Cl.Cl.NCC(C(=O)Nc1cc(Br)c(-c2ccnc3[nH]ccc23)s1)c1ccccc1 (stereo not drawn) [GSK1269851],%Inh,[1],0%
same,%Inh,[2],78%
same,%Inh,[3],100%
same,%Inh,JNK1,15%
same,%Inh,JNK2,7%
same,%Inh,JNK3,0%
same,%Inh,KIT-autoinhibited,2%
same,%Inh,KIT,12%
same,%Inh,LATS1; [4],62%
same,%Inh,LATS2,80%
same,%Inh,LCK,28%
same,%Inh,LIMK1,27%
same,%Inh,LIMK2,0%
same,%Inh,LKB1,78%
same,%Inh,LOK,0%
same,%Inh,LRRK2,20%
same,%Inh,LTK,0%
same,%Inh,LYN,0%
same,%Inh,LZK,0%
same,%Inh,MAK,1%
c1ccc(Oc2ccc(Nc3ccnc4cc(-c5ccc(CNCCN6CCOCC6)o5)ccc34)cc2)nc1 [GW567145],%Inh,[1],0%
same,%Inh,[2],7%
same,%Inh,[3],0%
same,%Inh,JNK1,18%
same,%Inh,JNK2,2%
same,%Inh,JNK3,0%
same,%Inh,KIT-autoinhibited,4%
same,%Inh,KIT,79%
same,%Inh,LATS1; [4],8%
same,%Inh,LATS2,0%
same,%Inh,LCK,78%
same,%Inh,LIMK1,0%
same,%Inh,LIMK2,0%
same,%Inh,LKB1,20%
same,%Inh,LOK,30%
same,%Inh,LRRK2,20%
same,%Inh,LTK,0%
same,%Inh,LYN,28%
same,%Inh,LZK,32%
same,%Inh,MAK,0%
Oc1cc(Nc2ccnc3cc(I)ccc23)ccc1F [GW552771],%Inh,[1],0%
same,%Inh,[2],7%
same,%Inh,[3],0%
same,%Inh,JNK1,32%
same,%Inh,JNK2,43%
same,%Inh,JNK3,28%
same,%Inh,KIT-autoinhibited,0%
same,%Inh,KIT,70%
same,%Inh,LATS1; [4],0%
same,%Inh,LATS2,0%
same,%Inh,LCK,78%
same,%Inh,LIMK1,8%
same,%Inh,LIMK2,0%
same,%Inh,LKB1,0%
same,%Inh,LOK,0%
same,%Inh,LRRK2,55%
same,%Inh,LTK,4%
same,%Inh,LYN,20%
same,%Inh,LZK,9%
same,%Inh,MAK,22%
O=C(Nc1ccccc1F)NC1CCN(c2ccnc(Nc3ccc(F)cc3)n2)CC1 [GSK1379800],%Inh,[1],0%
same,%Inh,[2],0%
same,%Inh,[3],0%
same,%Inh,JNK1,3%
same,%Inh,JNK2,0%
same,%Inh,JNK3,0%
same,%Inh,KIT-autoinhibited,0%
same,%Inh,KIT,7%
same,%Inh,LATS1; [4],0%
same,%Inh,LATS2,3%
same,%Inh,LCK,5%
same,%Inh,LIMK1,0%
same,%Inh,LIMK2,28%
same,%Inh,LKB1,0%
same,%Inh,LOK,0%
same,%Inh,LRRK2,0%
same,%Inh,LTK,0%
same,%Inh,LYN,0%
same,%Inh,LZK,21%
same,%Inh,MAK,23%
COc1ccc(Nc2nccc(NCCNC(=O)c3cc4ccccc4s3)n2)cc1 [GSK1379896],%Inh,[1],0%
same,%Inh,[2],23%
same,%Inh,[3],0%
same,%Inh,JNK1,6%
same,%Inh,JNK2,27%
same,%Inh,JNK3,6%
same,%Inh,KIT-autoinhibited,0%
same,%Inh,KIT,5%
same,%Inh,LATS1; [4],0%
same,%Inh,LATS2,0%
same,%Inh,LCK,19%
same,%Inh,LIMK1,0%
same,%Inh,LIMK2,0%
same,%Inh,LKB1,1%
same,%Inh,LOK,0%
same,%Inh,LRRK2,0%
same,%Inh,LTK,0%
same,%Inh,LYN,0%
same,%Inh,LZK,0%
same,%Inh,MAK,27%
O=C(NC1CCN(c2ccnc(Nc3ccc(F)cc3)n2)C1)c1cc2ccccc2s1 (stereo not drawn) [GSK1379716],%Inh,[1],0%
same,%Inh,[2],0%
same,%Inh,[3],0%
same,%Inh,JNK1,24%
same,%Inh,JNK2,29%
same,%Inh,JNK3,13%
same,%Inh,KIT-autoinhibited,0%
same,%Inh,KIT,21%
same,%Inh,LATS1; [4],7%
same,%Inh,LATS2,0%
same,%Inh,LCK,32%
same,%Inh,LIMK1,0%
same,%Inh,LIMK2,0%
same,%Inh,LKB1,19%
same,%Inh,LOK,0%
same,%Inh,LRRK2,0%
same,%Inh,LTK,10%
same,%Inh,LYN,0%
same,%Inh,LZK,23%
same,%Inh,MAK,38%
COC(=O)Nc1nc2cc(Oc3ccc(NC(=O)Nc4cc(C(F)(F)F)ccc4F)cn3)ccc2[nH]1.Cl.Cl [GW681170],%Inh,[1],0%
same,%Inh,[2],30%
same,%Inh,[3],0%
same,%Inh,JNK1,0%
same,%Inh,JNK2,62%
same,%Inh,JNK3,0%
same,%Inh,KIT-autoinhibited,1%
same,%Inh,KIT,100%
same,%Inh,LATS1; [4],0%
same,%Inh,LATS2,8%
same,%Inh,LCK,92.9%
same,%Inh,LIMK1,0%
same,%Inh,LIMK2,0%
same,%Inh,LKB1,11%
same,%Inh,LOK,99.8%
same,%Inh,LRRK2,22%
same,%Inh,LTK,47%
same,%Inh,LYN,36%
same,%Inh,LZK,21%
same,%Inh,MAK,0%
COc1ccc(-c2coc3ccc(-c4nnc(SCc5ccc(OC)c(C(F)(F)F)c5)o4)cc23)cc1,%Inh,[1],32%
same,%Inh,[2],22%
same,%Inh,[3],0%
same,%Inh,JNK1,0%
same,%Inh,JNK2,0%
same,%Inh,JNK3,0%
same,%Inh,KIT-autoinhibited,7%
same,%Inh,KIT,20%
same,%Inh,LATS1; [4],25%
same,%Inh,LATS2,0%
same,%Inh,LCK,0%
same,%Inh,LIMK1,25%
same,%Inh,LIMK2,12%
same,%Inh,LKB1,0%
same,%Inh,LOK,24%
same,%Inh,LRRK2,0%
same,%Inh,LTK,27%
same,%Inh,LYN,0%
same,%Inh,LZK,0%
same,%Inh,MAK,22%
